The panel holds about 79,000 compounds, 15% with a hit somewhere; the sample as a whole holds those more often. Unmarked numbers belong to inactive results. Active and inactive are the calls of the source. Rule as the data show it: active = growth inhibition above about 70%; inactive = the rest.
Legend:
[1] = NCI Yeast Anticancer Drug Screen. Data for the rad50 strain (AID 155);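 also: 0% = growth of vehicle-only cultures of the same strain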; conditions: S. cerevisiae rad50 strain growth inhibition; at 50.0 µM; stronger effect = higher value
Method in brief: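 Inhibition values express reduced yeast growth in compound-treated cultures relative to vehicle-treated controls.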

[2] = NCI Yeast Anticancer Drug Screen. Data for the mec2-1 strain (AID 157); conditions: S. cerevisiae mec2-1 strain, at 50.0 µM, stronger effect = higher value
Method in brief: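 Cells of the genetically defined mec2-1 yeast strain are incubated with test compound. Inhibition of growth is calculated against vehicle-treated controls.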

[3] = NCI Yeast Anticancer Drug Screen. Data for the sgs1 mgt1 strain (AID 161);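 also: 0% = growth of cultures given vehicle only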; conditions: S. cerevisiae sgs1 mgt1 strain, at 50.0 µM, stronger effect = higher value
Method in brief: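 Test agents were incubated with a DNA-repair-mutant yeast strain. Growth was then read and compared against vehicle-treated controls.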

[4] = NCI Yeast Anticancer Drug Screen. Data for the cln2 rad14 strain (AID 165);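 also: 0% = growth equal to vehicle treated cultures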; conditions: S. cerevisiae cln2 rad14 strain, at 50.0 µM, stronger effect = higher value
Method in brief: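 The screen exposed genetically defined yeast (cln2 rad14) to test compounds and scored growth inhibition relative to vehicle-treated controls.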

[5] = NCI Yeast Anticancer Drug Screen. Data for the bub3 strain (AID 167); conditions: S. cerevisiae bub3 mutant strain, at 50.0 µM, stronger effect = higher value
Method in brief: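 Steps: expose the mutant yeast strain to compound; grow alongside vehicle-treated cultures; measure growth; express inhibition against the vehicle cultures.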

[6] = NCI Yeast Anticancer Drug Screen. Data for the mlh1 rad18 strain (AID 175); conditions: S. cerevisiae mlh1 rad18 strain growth inhibition; at 50.0 µM; stronger effect = higher value
Method in brief: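 Compound-treated yeast growth, normalised to vehicle controls. Strain bears defined DNA repair mutations.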

| SMILES | growth inhibition [1] | growth inhibition [2] | growth inhibition [3] | growth inhibition [4] | growth inhibition [5] | growth inhibition [6] |
| --- | --- | --- | --- | --- | --- | --- |
| CC1(C)C=C(C(Br)c2ccc(Cl)cc2)C(=O)c2ccccc21 (configuration not stated) | 96.8% (active) | 97.4% (active) | 98.2% (active) | 94.7% (active) | 88.2% (active) | 98.2% (active) |
| COc1ccc(N=Cc2ccc([N+](=O)[O-])cc2)cc1 | 27.9% | 0.75% | 15.2% | -22.4% | 9.9% | 36.1% |
| C=Cc1ccccc1NC(C(=O)O)c1ccccc1 (configuration not stated) | 18.8% | -5.05% | -0.8% | 18.6% | 7.2% | 1.35% |
| O=C(Nc1ccc(Cl)cc1)Nc1nnc2nc(C3(c4nc5nnc(NC(=O)Nc6ccc(Cl)cc6)n5[nH]c4=O)CCCC3=O)c(=O)[nH]n12 | -23.3% | -19.5% | -11.7% | -32.2% | 10.9% | -2.75% |
| Nc1cc(=O)[nH]c(SC2OC(CO)C(O)C2O)n1 (configuration not stated) | 29.1% | -9.6% | 9% | -44.1% | 0.1% | 17.6% |
| ClC(Cl)(Cl)c1ccc(C2OCCO2)cc1 | -17.8% | -6.8% | -7.85% | -26.6% | -22% | -0.3% |
| O=C1C2C3(CCl)C1C23CCl (configuration not stated) | 23.9% | 46.6% | 37.6% | 10.4% | 18.2% | 40.6% |
| CN1CC(=O)N(CO)/C1=N\CO | -7.15% | -5.45% | -6.85% | -10.8% | 5.85% | 2.05% |
| NC(Cc1cnc[nH]1)C(=O)NCC(=O)O (configuration not stated) | -11.4% | -6.2% | -11.8% | -10.2% | 4.3% | -8.95% |
| Clc1nncc2sc(-c3ccccc3)nc12 | 20.9% | -1.7% | 28.1% | 17.4% | 18.3% | -18.3% |
| CC(=O)NNc1nc(C)c(C(=O)/C=C/c2ccc(Cl)cc2)s1 | 44.2% | 12.7% | 21.7% | 27.4% | 19% | 30.2% |
| CCCCCCCCC/C=C\C(=O)O | 4.6% | -12.5% | 10.2% | -22.9% | -13.8% | 37% |
| CCCC(=O)Oc1ccc(C(C)(C)C)cc1C | -5.65% | -19.1% | 3.4% | -19.3% | -0.5% | -8.6% |
| C=CCSCC1Nc2cc(Cl)c(S(N)(=O)=O)cc2S(=O)(=O)N1C (configuration not stated) | 22.8% | 12.8% | 8.05% | 20.1% | -3.75% | 2.25% |
| O=c1cc2n(c(=O)n1-c1ccccc1)CCCC2 | 6.1% | 6.6% | 11.7% | 12.2% | -9.25% | -6.8% |
| c1cc(-c2cn3c(n2)SCC3)ccn1 | 15.5% | 5.9% | -12.8% | 7.8% | 25.2% | 19.9% |
| CCOC(=O)/C=C1\CONC(c2ccc(OC)cc2)=N1 | -9.1% | -5.3% | -12.4% | -19.2% | 3.4% | 2% |
| O=c1[nH]c(=S)[nH]c2c1CCC2 | 6% | 25.4% | 44.2% | 21.4% | 35.2% | 24.1% |
| O=C1CSC=C(c2ccccc2)O1 | 4.45% | 4.4% | -4.7% | -40.8% | -0.5% | -19.4% |
| CC1=NOC(=O)/C1=C/c1ccc(C)cc1 | 33.6% | 20.8% | 23.4% | 2.55% | 13.7% | 8.05% |
| CC(C)CC(CN(C)C)C(=O)/C=C/c1ccccc1 (configuration not stated) | 18.2% | -2.25% | 19.4% | -6.95% | 11.8% | 22.1% |

| SMILES | growth inhibition [1] | growth inhibition [2] | growth inhibition [3] | growth inhibition [4] | growth inhibition [5] | growth inhibition [6] |
| --- | --- | --- | --- | --- | --- | --- |
| CCOC(=O)NC(Nc1ccc(C(=O)OCC)cc1)(C(F)(F)F)C(F)(F)F | 0.25% | 3.25% | -15.2% | -16% | -13.2% | 0.55% |
| CN(C)c1ncnc2c1ncn2C1OC(CO)C(O)C1O (configuration not stated) | 14.2% | 20% | 4% | -34.4% | 18.1% | 24.5% |
| COc1ccc(-c2nc(N3CCCC3)no2)cc1 | -0.85% | -4.65% | 32.1% | 3.85% | 31.1% | -20.9% |
| C=C(C(=O)NC1CCCCC1)c1ccccc1 | -9.2% | -22.4% | -8.2% | -12.4% | 8.25% | 0% |
| O=S(O)OS(=O)O | -5.95% | -19.4% | -15.6% | -0.4% | 18.9% | -13.3% |
| CCCCN1C(=O)c2cc(=O)[nH]c(O)c2C1C (configuration not stated) | -19.4% | 6.35% | -25.9% | -0.55% | -27.1% | 3.25% |
| COC[C@@H](N=CN1CCc2cc(OC)c(OC)cc2C1)C(C)(C)C | -31.2% | -18.2% | -14.6% | 13% | -11.3% | -17% |
| O=C(CC(=O)C(=O)CC(=O)OCc1ccccc1)OCc1ccccc1 | 15% | -19.9% | -0.3% | 11.9% | -21.3% | 2.55% |
| COc1ccc(-c2cc(C(=O)Nc3cc(Cl)cc(Cl)c3)c3ccccc3n2)cc1 | -13.7% | -18.6% | -25.8% | -0.85% | -17.6% | 1.55% |
| CC(=O)c1c(-c2ccc(Cl)cc2)c(-c2ccc(Cl)cc2)nn(CCNC(C)C)c1=O | 96.7% (active) | 98.4% (active) | 95.8% (active) | 88.9% (active) | 80.5% (active) | 95% (active) |
| N#Cc1ccc(NN=NCCCCCCl)cc1 | 22.7% | -3.2% | 1.25% | 8.5% | 15.8% | 1.55% |
| CCc1nn2c(=O)nc(Oc3ccccc3)nc2s1 | -5.55% | 8.85% | 2% | 2.55% | 14.6% | 23.4% |
| O=C(CCc1ccccc1)n1cccc1CO | -10.1% | -21.1% | -6.85% | 17.9% | 16.2% | 1.35% |
| COc1cc(NCCN=C(N)NC#N)c2ncccc2c1 | 0.95% | 4.75% | -0.7% | -18.4% | -15.4% | 2.6% |
| Cn1c(C(=O)NN)cc2cc(OCc3ccccc3)ccc21 | 30.1% | 5.75% | 7.2% | 4.55% | 13.2% | 2.4% |
| O=C(OCCCl)OCCCl | 41.5% | 18.9% | 22.4% | -21.9% | -5.3% | 25% |
| CC(O)CN1CNC(=S)NC1 (configuration not stated) | -3.8% | -39.3% | -3.55% | 8.75% | -16.2% | -7.25% |
| CCCCCCCCCC(=O)Oc1cccc2onc(C)c12 | -21.2% | -43.5% | -20.2% | -7.8% | -13.5% | -10.8% |
| CC1(C)Cc2c(oc3ncnc(N)c23)CS1 | -10.3% | -14.1% | -8.8% | -4.75% | -4.65% | 9.2% |
| COc1cc(OC)c2[nH]c3c(c(=O)c2c1)C(=O)c1[nH]c2c(OC)cc(OC)cc2c(=O)c1C3=O | 26.8% | 4.55% | 12.8% | 17.4% | -3.55% | 19.9% |
| CCN(CC)CCSC(=O)c1ccc([N+](=O)[O-])cc1 | 20.1% | 7.7% | 15.6% | 19.8% | 38.5% | 8.1% |

Reference: PubChem BioAssay (NCI)
